Reference: the supplement of paper PMC11732987, “Enantioselective OTUD7B fragment discovery through chemoproteomics screening and high-throughput optimisation” (Communications Chemistry, 2025)

Legend:
Experiment in all cases: log2 ratio of Biotin-Ahx-Ub-VS probe labelling (fragment/DMSO); higher = less target engagement (more negative = stronger competition), active = hit call of the paper (q ≤ 0.05, log2 ratio ≤ -1)
Settings in all cases: compound concentration: 200 uM; treatment time: 3 h
USP42 = target: T1, USP42 (UniProt Q9H9J4)
T1 sequence (whole entry): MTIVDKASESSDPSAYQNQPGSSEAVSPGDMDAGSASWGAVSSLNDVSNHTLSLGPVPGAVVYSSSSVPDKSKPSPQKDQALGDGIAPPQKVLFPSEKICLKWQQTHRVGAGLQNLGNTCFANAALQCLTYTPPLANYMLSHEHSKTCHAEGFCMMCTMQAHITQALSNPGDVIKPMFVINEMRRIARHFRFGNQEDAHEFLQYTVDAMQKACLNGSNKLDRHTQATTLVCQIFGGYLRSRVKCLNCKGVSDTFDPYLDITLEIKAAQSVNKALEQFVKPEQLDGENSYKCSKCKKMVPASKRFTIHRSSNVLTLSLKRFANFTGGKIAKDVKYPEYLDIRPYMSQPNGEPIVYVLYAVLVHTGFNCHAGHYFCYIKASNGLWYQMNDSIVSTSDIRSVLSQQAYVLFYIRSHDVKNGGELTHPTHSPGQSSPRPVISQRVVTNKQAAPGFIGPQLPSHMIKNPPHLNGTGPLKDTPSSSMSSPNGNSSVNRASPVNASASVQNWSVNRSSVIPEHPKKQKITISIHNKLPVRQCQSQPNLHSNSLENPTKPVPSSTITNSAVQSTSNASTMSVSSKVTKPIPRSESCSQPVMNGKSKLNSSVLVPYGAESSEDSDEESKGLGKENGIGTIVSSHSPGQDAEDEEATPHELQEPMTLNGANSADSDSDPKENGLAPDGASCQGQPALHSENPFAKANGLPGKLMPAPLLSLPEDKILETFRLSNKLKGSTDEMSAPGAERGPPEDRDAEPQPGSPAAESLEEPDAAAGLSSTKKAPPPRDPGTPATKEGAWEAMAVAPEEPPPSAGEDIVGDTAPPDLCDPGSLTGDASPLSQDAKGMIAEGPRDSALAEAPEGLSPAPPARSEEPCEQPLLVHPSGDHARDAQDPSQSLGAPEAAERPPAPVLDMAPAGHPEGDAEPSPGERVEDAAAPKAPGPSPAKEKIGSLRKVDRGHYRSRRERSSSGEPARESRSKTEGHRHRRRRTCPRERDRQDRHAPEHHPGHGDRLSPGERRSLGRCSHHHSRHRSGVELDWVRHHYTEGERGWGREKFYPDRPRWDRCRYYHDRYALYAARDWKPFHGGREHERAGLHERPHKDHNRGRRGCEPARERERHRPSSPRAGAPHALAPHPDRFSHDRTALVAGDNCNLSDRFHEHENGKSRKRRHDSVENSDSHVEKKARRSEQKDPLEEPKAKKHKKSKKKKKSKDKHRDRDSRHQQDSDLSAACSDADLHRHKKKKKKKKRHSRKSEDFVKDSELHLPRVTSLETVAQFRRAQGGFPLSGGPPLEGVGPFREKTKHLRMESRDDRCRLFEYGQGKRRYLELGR
How it was run: (§1)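 HEK293T lysate (495 µg per sample, in Tris/CHAPS/IGEPAL buffer with protease inhibitors) was treated in triplicate with fragment at 200 µM or with DMSO for 3 h. It was then treated with Biotin-Ahx-Ub-VS (0.5 µM final) for 1 h. Labelled DUBs were NeutrAvidin-enriched, digested with LysC and trypsin, and run by diaPASEF LC-MS/MS. Spectronaut label-free quantities were global-median-normalised. Values are average log2 ratios fragment/DMSO by unpaired t-test, using proteins with ≥2 unique peptides.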

USP46 = USP46 (UniProt P62068)
How it was run: as §1

USP47 = target: T2, USP47 (UniProt Q96K76)
T2 sequence (whole entry): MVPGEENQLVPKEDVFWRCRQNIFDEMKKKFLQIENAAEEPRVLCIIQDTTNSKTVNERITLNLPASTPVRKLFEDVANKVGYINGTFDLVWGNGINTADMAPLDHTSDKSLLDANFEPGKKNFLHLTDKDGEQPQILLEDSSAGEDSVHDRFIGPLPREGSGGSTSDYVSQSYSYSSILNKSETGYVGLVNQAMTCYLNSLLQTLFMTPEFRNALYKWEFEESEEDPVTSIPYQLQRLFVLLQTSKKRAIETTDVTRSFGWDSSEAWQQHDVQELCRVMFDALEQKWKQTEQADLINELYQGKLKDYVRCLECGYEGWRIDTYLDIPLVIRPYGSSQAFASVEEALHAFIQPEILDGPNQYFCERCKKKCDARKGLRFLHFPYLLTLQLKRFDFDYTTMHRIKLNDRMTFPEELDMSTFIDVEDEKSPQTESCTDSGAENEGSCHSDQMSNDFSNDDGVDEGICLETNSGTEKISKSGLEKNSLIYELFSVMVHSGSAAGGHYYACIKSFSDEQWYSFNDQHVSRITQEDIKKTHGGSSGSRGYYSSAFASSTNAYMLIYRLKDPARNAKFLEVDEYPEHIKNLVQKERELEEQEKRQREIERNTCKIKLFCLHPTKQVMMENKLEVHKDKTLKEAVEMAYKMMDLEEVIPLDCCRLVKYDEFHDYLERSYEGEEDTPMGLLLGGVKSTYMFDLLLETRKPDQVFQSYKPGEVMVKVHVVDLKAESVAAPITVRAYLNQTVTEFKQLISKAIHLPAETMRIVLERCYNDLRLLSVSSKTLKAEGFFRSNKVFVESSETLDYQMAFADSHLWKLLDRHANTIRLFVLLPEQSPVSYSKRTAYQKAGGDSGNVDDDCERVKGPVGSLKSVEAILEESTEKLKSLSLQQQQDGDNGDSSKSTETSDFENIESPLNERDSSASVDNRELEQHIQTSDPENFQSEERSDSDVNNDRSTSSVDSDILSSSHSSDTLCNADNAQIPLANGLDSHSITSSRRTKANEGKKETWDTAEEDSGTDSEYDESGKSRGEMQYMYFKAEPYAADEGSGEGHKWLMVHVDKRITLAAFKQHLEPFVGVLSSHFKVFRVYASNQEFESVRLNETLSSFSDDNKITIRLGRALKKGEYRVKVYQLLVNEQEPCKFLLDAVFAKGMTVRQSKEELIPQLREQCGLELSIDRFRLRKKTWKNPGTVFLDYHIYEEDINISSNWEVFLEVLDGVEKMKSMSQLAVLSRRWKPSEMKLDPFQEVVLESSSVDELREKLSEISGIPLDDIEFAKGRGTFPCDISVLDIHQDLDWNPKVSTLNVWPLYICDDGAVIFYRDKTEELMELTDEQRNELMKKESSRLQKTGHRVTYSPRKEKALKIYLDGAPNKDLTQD
How it was run: as §1

USP48 = target: T3, USP48 (UniProt Q86UV5)
T3 sequence (whole entry): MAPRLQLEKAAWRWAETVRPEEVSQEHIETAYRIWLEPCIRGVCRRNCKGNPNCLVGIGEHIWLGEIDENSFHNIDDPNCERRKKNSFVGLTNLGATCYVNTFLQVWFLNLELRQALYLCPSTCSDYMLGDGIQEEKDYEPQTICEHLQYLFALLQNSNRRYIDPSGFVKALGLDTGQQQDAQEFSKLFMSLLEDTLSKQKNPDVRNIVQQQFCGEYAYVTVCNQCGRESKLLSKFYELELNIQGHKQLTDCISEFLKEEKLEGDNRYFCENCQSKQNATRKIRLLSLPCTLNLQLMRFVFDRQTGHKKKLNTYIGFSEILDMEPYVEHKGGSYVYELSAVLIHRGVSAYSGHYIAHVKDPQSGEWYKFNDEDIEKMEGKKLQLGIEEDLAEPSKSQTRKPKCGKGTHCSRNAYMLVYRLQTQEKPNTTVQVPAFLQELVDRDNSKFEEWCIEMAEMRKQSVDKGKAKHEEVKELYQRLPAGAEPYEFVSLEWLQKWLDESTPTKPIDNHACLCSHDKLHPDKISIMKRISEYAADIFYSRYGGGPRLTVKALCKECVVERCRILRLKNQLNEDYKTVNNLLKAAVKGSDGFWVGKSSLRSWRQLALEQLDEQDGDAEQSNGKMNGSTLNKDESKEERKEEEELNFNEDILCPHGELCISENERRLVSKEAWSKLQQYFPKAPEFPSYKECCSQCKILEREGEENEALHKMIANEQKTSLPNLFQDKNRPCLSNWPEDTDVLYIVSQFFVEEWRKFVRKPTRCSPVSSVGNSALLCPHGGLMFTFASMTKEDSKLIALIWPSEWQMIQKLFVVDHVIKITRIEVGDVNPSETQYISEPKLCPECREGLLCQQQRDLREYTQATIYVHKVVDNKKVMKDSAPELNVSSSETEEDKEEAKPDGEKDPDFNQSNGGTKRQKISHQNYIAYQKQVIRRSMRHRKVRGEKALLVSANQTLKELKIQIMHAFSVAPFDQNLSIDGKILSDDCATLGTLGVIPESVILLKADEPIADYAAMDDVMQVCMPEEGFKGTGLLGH
How it was run: as §1

USP5 = target: T4, USP5 (UniProt P45974)
T4 sequence (whole entry): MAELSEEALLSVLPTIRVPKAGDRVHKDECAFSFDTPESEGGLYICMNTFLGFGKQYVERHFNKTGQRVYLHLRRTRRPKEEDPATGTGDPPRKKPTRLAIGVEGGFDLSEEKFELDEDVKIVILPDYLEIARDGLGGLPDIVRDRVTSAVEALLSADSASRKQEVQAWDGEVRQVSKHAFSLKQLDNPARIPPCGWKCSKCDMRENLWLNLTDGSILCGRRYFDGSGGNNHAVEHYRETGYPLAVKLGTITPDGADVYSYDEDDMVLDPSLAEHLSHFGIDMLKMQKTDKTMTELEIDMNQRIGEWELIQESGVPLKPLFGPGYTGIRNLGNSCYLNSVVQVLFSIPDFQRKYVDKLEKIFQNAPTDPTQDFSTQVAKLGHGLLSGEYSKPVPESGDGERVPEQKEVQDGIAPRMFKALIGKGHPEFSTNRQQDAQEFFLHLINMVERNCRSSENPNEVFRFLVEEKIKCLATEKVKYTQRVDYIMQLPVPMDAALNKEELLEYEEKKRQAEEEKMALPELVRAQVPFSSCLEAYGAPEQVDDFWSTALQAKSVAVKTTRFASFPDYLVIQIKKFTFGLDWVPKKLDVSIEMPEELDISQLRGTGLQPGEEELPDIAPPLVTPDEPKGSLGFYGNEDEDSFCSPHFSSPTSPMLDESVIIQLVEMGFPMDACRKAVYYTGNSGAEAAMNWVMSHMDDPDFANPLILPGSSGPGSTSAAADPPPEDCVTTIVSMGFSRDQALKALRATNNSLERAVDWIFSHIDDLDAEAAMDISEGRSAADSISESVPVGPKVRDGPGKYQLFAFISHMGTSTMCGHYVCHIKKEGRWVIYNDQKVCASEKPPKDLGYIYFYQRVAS
How it was run: as §1

USP54 = USP54 (UniProt Q70EL1)
How it was run: as §1

USP7 = USP7 (UniProt Q93009)
How it was run: as §1

USP8 = target: T5, USP8 (UniProt P40818)
T5 sequence (whole entry): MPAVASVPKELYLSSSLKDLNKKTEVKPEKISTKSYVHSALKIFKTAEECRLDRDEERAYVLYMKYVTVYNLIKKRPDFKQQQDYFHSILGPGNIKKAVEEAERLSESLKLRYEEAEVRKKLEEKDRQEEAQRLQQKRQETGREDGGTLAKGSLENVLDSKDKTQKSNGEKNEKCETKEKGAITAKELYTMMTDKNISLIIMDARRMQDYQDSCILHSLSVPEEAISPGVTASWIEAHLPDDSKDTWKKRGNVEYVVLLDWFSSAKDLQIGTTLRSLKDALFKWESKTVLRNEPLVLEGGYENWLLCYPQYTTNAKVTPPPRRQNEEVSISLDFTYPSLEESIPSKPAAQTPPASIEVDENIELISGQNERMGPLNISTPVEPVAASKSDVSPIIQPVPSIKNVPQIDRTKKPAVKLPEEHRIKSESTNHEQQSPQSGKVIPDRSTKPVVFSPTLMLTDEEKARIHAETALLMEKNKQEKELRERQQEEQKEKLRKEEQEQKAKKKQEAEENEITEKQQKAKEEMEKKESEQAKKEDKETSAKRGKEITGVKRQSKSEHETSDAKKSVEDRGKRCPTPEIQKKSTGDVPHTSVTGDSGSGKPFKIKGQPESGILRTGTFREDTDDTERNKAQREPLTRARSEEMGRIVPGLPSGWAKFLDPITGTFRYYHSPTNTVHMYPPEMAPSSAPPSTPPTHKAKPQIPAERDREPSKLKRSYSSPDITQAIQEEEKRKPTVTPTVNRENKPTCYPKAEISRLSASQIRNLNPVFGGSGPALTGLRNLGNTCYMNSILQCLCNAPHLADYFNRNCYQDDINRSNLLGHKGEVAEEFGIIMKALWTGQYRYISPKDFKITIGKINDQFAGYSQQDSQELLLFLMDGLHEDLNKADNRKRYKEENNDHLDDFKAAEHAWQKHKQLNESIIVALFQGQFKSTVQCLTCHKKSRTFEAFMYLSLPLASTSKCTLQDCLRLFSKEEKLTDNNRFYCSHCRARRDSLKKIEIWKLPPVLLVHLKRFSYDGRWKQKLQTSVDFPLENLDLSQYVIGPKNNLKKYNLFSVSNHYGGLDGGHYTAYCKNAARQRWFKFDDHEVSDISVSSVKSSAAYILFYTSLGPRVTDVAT
How it was run: as §1

USP9X = USP9X (UniProt Q93008)
How it was run: as §1

UniProt O00487 = target: UniProt O00487
How it was run: as §1

Measured: log2 ratio of Biotin-Ahx-Ub-VS probe labelling

Chain of USP7 (Q93009 whole entry, looked up): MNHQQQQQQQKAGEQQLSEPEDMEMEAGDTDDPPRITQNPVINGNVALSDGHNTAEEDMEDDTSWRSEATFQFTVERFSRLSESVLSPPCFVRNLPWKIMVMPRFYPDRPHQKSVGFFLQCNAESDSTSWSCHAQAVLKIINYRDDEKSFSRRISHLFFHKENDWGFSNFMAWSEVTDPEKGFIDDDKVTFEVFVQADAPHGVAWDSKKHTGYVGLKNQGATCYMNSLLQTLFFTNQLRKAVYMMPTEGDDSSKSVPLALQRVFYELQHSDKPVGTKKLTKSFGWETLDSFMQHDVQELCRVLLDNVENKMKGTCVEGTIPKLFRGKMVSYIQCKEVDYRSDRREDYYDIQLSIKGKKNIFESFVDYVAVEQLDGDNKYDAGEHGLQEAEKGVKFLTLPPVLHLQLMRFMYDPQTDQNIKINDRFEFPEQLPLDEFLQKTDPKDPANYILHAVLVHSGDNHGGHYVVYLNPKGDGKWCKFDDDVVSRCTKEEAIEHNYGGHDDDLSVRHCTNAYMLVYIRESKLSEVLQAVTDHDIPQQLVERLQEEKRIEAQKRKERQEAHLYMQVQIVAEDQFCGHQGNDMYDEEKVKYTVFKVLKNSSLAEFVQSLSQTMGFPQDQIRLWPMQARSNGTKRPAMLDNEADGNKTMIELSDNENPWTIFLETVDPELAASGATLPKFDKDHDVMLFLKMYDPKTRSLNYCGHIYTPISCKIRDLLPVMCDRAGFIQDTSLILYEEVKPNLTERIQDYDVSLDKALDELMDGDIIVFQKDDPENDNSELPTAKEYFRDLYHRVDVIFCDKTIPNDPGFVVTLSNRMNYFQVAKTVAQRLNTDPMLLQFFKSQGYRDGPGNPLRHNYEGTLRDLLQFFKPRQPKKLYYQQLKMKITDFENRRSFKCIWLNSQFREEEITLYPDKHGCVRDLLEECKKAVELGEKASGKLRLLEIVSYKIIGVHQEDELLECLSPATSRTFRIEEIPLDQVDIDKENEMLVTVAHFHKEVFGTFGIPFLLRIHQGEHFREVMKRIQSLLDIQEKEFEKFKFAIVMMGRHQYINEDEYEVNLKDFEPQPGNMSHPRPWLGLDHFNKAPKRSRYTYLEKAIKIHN
Chain of UniProt O00487 (O00487 whole entry): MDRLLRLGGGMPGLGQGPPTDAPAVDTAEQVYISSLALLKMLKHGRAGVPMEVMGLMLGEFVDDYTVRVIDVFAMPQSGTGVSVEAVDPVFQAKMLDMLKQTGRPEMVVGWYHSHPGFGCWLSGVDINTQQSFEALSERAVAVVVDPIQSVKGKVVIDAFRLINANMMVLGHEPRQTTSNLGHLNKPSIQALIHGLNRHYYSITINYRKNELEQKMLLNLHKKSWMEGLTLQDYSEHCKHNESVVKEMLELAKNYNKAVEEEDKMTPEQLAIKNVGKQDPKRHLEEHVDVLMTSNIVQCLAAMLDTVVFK
Chain of USP9X (Q93008 whole entry): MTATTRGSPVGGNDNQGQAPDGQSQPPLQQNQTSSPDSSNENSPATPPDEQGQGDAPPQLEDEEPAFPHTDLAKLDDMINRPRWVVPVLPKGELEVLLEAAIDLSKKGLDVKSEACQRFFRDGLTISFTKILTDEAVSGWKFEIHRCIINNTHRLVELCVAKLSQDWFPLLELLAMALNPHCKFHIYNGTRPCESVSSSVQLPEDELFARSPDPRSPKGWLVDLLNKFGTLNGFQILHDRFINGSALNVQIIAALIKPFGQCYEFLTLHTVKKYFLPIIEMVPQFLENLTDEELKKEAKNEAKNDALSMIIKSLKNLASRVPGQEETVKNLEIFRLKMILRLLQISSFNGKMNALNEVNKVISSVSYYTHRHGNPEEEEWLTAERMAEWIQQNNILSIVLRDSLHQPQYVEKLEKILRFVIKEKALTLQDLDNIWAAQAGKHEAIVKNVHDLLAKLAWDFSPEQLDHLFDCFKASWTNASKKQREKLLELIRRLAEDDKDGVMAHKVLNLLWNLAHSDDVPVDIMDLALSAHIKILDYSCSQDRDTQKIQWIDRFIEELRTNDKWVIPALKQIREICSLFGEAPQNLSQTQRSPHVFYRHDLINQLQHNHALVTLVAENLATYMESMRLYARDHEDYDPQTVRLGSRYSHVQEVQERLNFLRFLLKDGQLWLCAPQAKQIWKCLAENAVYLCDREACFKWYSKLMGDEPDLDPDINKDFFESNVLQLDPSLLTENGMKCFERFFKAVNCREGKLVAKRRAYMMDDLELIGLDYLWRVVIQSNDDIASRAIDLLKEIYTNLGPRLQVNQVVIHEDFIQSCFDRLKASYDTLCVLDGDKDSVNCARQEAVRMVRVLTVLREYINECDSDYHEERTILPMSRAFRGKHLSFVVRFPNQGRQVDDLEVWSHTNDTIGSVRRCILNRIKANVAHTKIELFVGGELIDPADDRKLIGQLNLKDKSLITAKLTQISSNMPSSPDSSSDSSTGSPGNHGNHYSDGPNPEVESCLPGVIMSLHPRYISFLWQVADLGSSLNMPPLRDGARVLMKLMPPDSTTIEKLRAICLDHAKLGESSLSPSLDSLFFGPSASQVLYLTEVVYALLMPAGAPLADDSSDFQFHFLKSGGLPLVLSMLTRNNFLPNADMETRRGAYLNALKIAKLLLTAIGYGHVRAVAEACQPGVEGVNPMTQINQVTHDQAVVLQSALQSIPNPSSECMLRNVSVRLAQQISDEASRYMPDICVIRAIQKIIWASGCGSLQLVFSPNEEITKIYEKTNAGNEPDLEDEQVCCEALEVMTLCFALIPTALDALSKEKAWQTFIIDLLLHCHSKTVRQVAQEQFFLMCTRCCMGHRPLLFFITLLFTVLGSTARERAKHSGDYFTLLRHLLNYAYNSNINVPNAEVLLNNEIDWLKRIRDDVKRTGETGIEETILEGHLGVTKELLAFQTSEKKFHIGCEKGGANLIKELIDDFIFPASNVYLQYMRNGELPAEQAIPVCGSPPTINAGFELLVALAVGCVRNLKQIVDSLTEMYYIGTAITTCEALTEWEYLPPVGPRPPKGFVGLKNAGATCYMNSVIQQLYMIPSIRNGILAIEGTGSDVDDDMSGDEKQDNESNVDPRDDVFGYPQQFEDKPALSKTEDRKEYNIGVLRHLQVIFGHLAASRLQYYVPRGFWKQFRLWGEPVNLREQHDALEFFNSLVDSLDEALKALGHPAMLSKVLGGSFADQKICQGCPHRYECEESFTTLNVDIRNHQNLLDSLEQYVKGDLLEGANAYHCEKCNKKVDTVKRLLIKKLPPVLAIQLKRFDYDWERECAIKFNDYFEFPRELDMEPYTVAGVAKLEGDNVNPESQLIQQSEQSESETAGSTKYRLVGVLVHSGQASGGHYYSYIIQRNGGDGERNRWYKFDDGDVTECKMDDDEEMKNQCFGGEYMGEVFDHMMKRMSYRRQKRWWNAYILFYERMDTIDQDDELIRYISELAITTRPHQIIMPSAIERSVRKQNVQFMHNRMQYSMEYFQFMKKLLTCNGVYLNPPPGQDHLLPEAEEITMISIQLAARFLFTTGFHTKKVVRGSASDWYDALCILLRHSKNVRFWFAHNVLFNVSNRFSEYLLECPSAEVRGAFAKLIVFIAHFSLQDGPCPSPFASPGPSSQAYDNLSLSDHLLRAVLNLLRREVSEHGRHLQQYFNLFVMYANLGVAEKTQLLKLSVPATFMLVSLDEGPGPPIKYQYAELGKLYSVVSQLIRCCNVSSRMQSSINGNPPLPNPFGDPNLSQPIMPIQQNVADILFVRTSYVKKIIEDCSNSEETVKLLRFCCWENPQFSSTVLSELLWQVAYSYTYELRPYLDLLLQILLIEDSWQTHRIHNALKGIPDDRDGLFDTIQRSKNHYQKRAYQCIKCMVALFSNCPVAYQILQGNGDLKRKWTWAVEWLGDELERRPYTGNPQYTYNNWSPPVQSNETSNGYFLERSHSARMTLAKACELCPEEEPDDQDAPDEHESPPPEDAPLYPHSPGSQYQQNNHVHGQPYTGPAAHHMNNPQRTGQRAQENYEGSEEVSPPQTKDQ
Chain of USP46 (P62068 whole entry): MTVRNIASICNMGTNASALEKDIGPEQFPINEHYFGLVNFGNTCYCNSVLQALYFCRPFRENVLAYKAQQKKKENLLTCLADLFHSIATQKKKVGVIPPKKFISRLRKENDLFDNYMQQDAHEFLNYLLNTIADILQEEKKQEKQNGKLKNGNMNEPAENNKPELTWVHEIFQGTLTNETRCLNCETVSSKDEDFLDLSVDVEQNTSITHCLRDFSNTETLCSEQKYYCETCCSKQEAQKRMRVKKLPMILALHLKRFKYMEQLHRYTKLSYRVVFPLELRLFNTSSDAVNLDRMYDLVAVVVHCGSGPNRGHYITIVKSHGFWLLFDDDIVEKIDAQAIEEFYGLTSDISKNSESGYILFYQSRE

O=C(CCl)NCCC1COCCO1 (stereo not given)
inactive: USP42 0.357 | USP46 -0.000444 | USP47 -0.101 | USP48 -0.171 | USP5 -0.0923 | USP54 0.157 | USP7 -0.157 | USP8 -0.26 | USP9X -0.131 | UniProt O00487 -0.1
